High-throughput results as filed in PubChem BioAssay.
Most compounds without a hit are left out; they make up all but 8.7% or so of the library.
G9a block: G9a (human) methyltransferase inhibition; Q96KQ7; G9a H3K9 monomethylation, AlphaScreen, 2 h; Potency, µM (titrated, usually from 102 µM), hits mostly inhibitors; hit rate 8.8% among 350,000; further: nearly all actives have a fitted effect of over 75% in size
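AlphaScreen detection with an anti-monomethyl H3K9 antibody quantified product after a 2 h room-temperature reaction containing 500 nM biotinylated H3K9 peptide, 20 µM SAM and 20 nM enzyme, which had been preincubated 15 min with compound.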
HP1b binding inh: inhibitors of HP1-beta chromodomain binding to methylated histone tails; AlphaScreen HP1-beta / biotin-H3K9me3 peptide binding; Potency, µM (doses to about 114 µM), usual class: inhibitors; hit rate 0.56% among 390,000; AID 540317; P83916; further: nearly all actives have a fitted effect of over 70% in size
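HP1-beta protein (50 nM final) preincubated 30 min at room temperature with biotinylated H3(1-18)K9me3 peptide (50 nM) in PBS pH 7.4, 0.01% Tween-20, then compound added for 30 min. AlphaScreen streptavidin donor/nickel chelate acceptor beads (10 ug/mL final), 30 min dark, luminescence read.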
BAZ2B block: BAZ2B (human) inhibition | Potency, µM (series often up to 114 µM), hits mostly inhibitors | AID 504333 | AlphaScreen BAZ2B-H3K14Ac peptide displacement | Q9UIF8 | hit rate 4.4% among 360,000; further: nearly all actives have a fitted effect of over 60% in size
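AlphaScreen luminescence quantifies BAZ2B engagement of H3K14Ac peptide; the protein and biotinylated peptide are both at 50 nM final, buffer PBS pH 7.4 with 0.01% Tween-20, all steps at room temperature.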
ALOX12 inh: blocks human arachidonate 12S-lipoxygenase. P18054. purified 12hLO, xylenol orange hydroperoxide absorbance. Potency, µM (top dose mostly 108 µM), usual class: inhibitors. hit rate 1.1% among 580,000. AID 1671190
Target sequence (P18054 whole entry, looked up): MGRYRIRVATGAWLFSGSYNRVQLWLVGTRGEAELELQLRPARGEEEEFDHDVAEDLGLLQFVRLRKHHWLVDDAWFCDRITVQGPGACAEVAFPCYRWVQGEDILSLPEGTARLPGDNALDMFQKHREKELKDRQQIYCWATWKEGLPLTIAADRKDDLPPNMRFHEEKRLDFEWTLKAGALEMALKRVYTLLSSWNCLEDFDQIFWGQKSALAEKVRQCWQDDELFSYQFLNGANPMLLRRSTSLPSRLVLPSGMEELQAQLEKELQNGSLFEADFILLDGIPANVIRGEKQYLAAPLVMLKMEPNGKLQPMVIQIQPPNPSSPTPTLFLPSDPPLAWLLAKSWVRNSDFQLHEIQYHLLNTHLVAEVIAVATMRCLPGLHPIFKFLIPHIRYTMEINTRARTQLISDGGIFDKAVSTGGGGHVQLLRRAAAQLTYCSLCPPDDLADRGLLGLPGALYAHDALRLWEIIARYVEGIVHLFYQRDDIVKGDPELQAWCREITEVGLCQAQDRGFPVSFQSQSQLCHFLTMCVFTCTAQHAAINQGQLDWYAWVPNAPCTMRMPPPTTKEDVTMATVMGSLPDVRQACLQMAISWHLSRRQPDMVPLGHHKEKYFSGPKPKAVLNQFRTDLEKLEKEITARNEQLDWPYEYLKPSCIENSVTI
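Hydroperoxide product was detected by ferrous iron/xylenol orange as the 573 to 405 nm absorbance ratio. Arachidonic acid at 40 uM (final) was turned over for 30 min at room temperature by 150 nM human 12hLO, pH 7.0 Hepes buffer, after 15 min compound preincubation.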
Sfp PPTase inh: blocks B. subtilis Sfp PPTase activity. Biochemical Sfp PPTase activity, qHTS. Potency, µM, actives largely listed as inhibitors. hit rate 3.5% among 310,000;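 further: the enzyme is Sfp with the accession as filed and its product quenches rhodamine fluorescence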
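Compounds were incubated with enzyme (final 15 nM) for 15 min at room temperature before substrate addition started the reaction. Fluorescence at 525 nm excitation, 598 nm emission was recorded immediately and after 30 minutes.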
JMJD2A Tudor: JMJD2A Tudor domain (human) inhibition | O75164 | AlphaScreen JMJD2A-Tudor / H3K4me3 peptide binding | Potency, µM (top dose mostly 114 µM), actives largely listed as inhibitors | hit rate 4.4% among 390,000 | AID 504339; further: nearly all actives have a fitted effect of over 50% in size
A number is an active result; . = inactive; ? = inconclusive; / = no result shown; ! = a repeat was not active; [ ] = remark or other dose. The call rests on the fitted dose curve; in most records, active means well fitted curve in the direction sought with a large enough effect; inconclusive means small, poorly fitted or top-dose-only effect, or another doubt; inactive means no such curve, though single readings can be large; an effect the other way counts as inactive or inconclusive.

SMILES | G9a block | HP1b binding inh | BAZ2B block | ALOX12 inh | Sfp PPTase inh | JMJD2A Tudor
O=C(O)c1cc2ccccc2c2c1C(=O)c1ccccc1-2 | / | / | / | . | / | /
Cc1ccc(S(=O)(=O)Nc2ccccc2NS(=O)(=O)c2ccc(C)cc2)cc1 | / | / | / | 7.9µM | / | /
CC(=O)OCC[n+]1c(C)n(-c2ccccc2)c2ccc(Cl)cc21 | 50.1µM | . | . | ? | . | ?
Fc1ccc(C2=CC(c3ccc(F)cc3)n3c(nc4ccccc43)N2)cc1 (stereo unspecified) | 18µM | . | . | . | / | .
COc1ccccc1N1CCN(C(=O)C2CCN(S(=O)(=O)Cc3ccc(F)cc3)CC2)CC1 | / | / | / | . | / | /
CC(Sc1nnc(C2CC2)n1C)C(=O)Nc1ccnn1C(C)C (stereo unspecified) | / | / | / | . | / | /
O=C(NNc1ccccc1[N+](=O)[O-])Nc1ccc(F)cc1F | 31.6µM | . | . | ? | . | .
C/C=C/Cn1c(N(C)Cc2ccccc2)nc2c1c(=O)[nH]c(=O)n2C | 50µM | . | . | . | . | .
Cn1c(O)c(N=NC(=O)CNC(=O)c2ccccc2)c2ccccc21 | . | . | . | . | . | .
CC/C(=C/c1sc2ccc(C)cc2[n+]1CCO)SC | / | . | ? | ? | 28µM | ?
COc1cccc(NC(=O)/C=N/O)c1 | / | / | / | . | / | /
COc1cc(SSc2cc(OC)cc([N+](=O)[O-])c2N)c(N)c([N+](=O)[O-])c1 | 0.447µM | ? | 8.91µM | ? | 2.51µM | 1.41µM
Cc1ccc2nc(Cl)c(/C=N/Nc3ccc(C(=O)O)cc3)cc2c1 | 50µM | . | ? | ? | . | .
CC(=O)NNC(=O)c1sc(=S)n2c1[nH]c(=O)c1sccc12 | 13µM | ? | . | ? | 18µM | 79µM
Cc1nc(Cl)cc(CS(=O)(=O)c2ccc(Cl)cc2)n1 | ? | . | 79.4µM | . | . | .
CCOc1cc(N2CCOCC2)c(OCC)cc1NC(=O)COC(=O)[C@@H]1CCCN1S(=O)(=O)c1ccccc1F | 44.7µM | . | ? | . | . | .
O=C(Cc1ccc(Cl)cc1)N1CCC2(CC1)NC(=O)N(c1cccc(F)c1)N2 | / | / | / | 3.16µM | / | /
C[N+](C)(C)C/C=C1/COCO1 | 50µM | . | . | 11µM! | . | ?
O=C1C=C(N2CCOCC2)C2(CCCCC2)O1 | 45µM | . | ? | . | . | .
COC(=O)c1ccc2c(c1)C(C)(C)C(/C=C/c1ccc(OC)c(OC)c1OC)=[N+]2C | .[0.0925 µM] | . | ? | 2.5µM | 18µM | 56µM
COc1cccc(CNS(=O)(=O)c2cc(-c3cc(C)no3)ccc2C(C)C)c1 | 71µM | . | . | . | . | .
Cc1ccn2c(Nc3ccc(F)cc3)c(-c3ccccn3)nc2c1 | . | . | 14µM | . | / | 25µM
COc1cccc(OCCNCc2ccccc2)c1 | 7.9µM | . | ? | ? | . | 6.3µM
O=C(Nc1ccccc1N1CCCCCC1)C1CCN(S(=O)(=O)c2cc(F)ccc2F)CC1 | / | / | / | . | / | /
CCCCSc1ncc(CN2CC[C@@]3(O)CCN(C(C)=O)C[C@H]3C2)cn1 | / | / | / | . | / | /
SMILES | G9a block | HP1b binding inh | BAZ2B block | ALOX12 inh | Sfp PPTase inh | JMJD2A Tudor
Nc1n[nH]c2cc(=O)n(-c3ccc(Cl)cc3)nc12 | 45µM | . | . | . | . | .
COc1ccccc1NC(=O)c1c(C)cc(C)nc1SCC(=O)NCc1ccccc1 | / | / | / | . | / | /
Cc1cc(C)nc(SCC(=O)c2ccc(F)cc2)n1 | / | . | . | . | . | .
O=C1C2CN(Cc3ccccc3Cl)CCC2OCCN1Cc1ccccc1 (stereo unspecified) | / | / | / | . | / | /
CCOc1ccccc1N1CCN(S(=O)(=O)CC)CC1 | 39.8µM | . | . | . | . | .
CC(C)N(C)CCOC(=O)c1ccccc1Br | . | . | . | . | . | 50.1µM
CN(C)c1ccc(/C=C2/C[N+](C)(C)C/C(=C/c3ccc(N(C)C)cc3)C2=O)cc1 | / | 39.8µM | / | 50.1µM | / | 39.8µM
Cc1cccc(C)c1NC(=S)NCCSc1ccc(Cl)cc1 | . | . | . | ? | . | .
Cc1ccc(-c2n[nH]c(=S)n2/N=C/c2cccs2)cc1 | 1µM | . | . | ? | . | 28µM
Fc1ccccc1-c1nnc([C@H]2CCN(C3CCOCC3)C2)o1 | / | / | / | . | / | /
Cc1ccc(/C(=C\CN2CCCC2)c2ccccn2)cc1 | 7.52µM! | / | . | . | . | .
CC(C)c1noc(-c2cccn3c(CNC(=O)c4cc(F)ccc4F)nnc23)n1 | / | / | / | . | / | /
C=CCn1c(COc2cccc(C)c2C)nnc1SCC(=O)N1CCN(c2ccccc2)CC1 | 3.98µM | . | ? | ? | . | ?
O=C(CCN1CCCCC1)c1ccccc1 | ? | . | . | . | . | .
O=[N+]([O-])c1cccc(-c2cc(-c3cc(Br)ccc3O)[nH]n2)c1 | . | . | . | . | ? | .
CCn1cc(/C=C(\NC(=O)c2ccc(OC)cc2)C(=O)N2CCN(C)CC2)c2ccccc21 | .[12.7 µM] | . | . | ? | . | .
CC(=O)c1c(C)[nH]c(C(=O)Nc2ccc(Cl)c(S(=O)(=O)N(C)C)c2)c1C | . | . | ? | . | ? | .
O=C(CSc1nnc(-c2ccc(Cl)cc2)n1Cc1ccco1)N1CCOC1=O | / | / | / | . | / | /
COc1cc(OC)c(C(=O)Nc2ncn[nH]2)cc1OC | / | . | / | . | / | 50µM
O=C(N/N=C/c1ccc(Cl)cc1Cl)c1ccc(-n2cnnn2)cc1 | .[12.7 µM] | . | . | . | / | .
Cc1ccc(-c2nc3ccccc3c(=O)n2N)cc1 | . | . | . | . | . | .
Cc1sc(-c2ccsc2)nc1-c1ccc(F)c(F)c1 | / | / | / | . | / | /
O=C(CCN1CCN(c2ccccn2)CC1)Nc1ccc(F)c(F)c1 | / | / | / | . | / | /
Cc1ccc(SCC(=O)NCc2ccco2)cc1 | . | . | . | ? | . | .
